In the supplement of paper PMC6555819:

Key:
Assay in all cases: PBM binding z-score (relative to random genomic background probes); higher = stronger binding; sequences stand for … in GC…GCGATTGACAGCGTAGAATGAAGG
[1] = system: FXR:RXRa (NR concentration 270 nM, RXRa partner concentration 90 nM)
Method in brief: (§1)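 Scanned fluorescence from custom Agilent 4×180K protein-binding microarrays was regression-normalized. Binding z-scores use random background probes as reference. Ligand-free nuclear receptor dimers were incubated on the arrays for 1 h and detected with antibodies against each partner (one per run).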

[2] = system: LXRa:RXRa (NR concentration 270 nM, RXRa partner concentration 90 nM)
Method in brief: as §1

[3] = system: LXRa homodimer (NR concentration 270 nM)
Method in brief: as §1

[4] = system: LXRb:RXRa (NR concentration 270 nM, RXRa partner concentration 90 nM)
Method in brief: as §1

[5] = system: LXRb homodimer (NR concentration 270 nM)
Method in brief: as §1

[6] = system: PPARa:RXRa (NR concentration 270 nM, RXRa partner concentration 90 nM)
Method in brief: as §1

[7] = system: PPARg:RXRa (NR concentration 180 nM, RXRa partner concentration 90 nM)
Method in brief: as §1

[8] = system: PPARg:RXRa 270nM:90nM, anti-RXR (NR concentration 270 nM, RXRa partner concentration 90 nM)
Method in brief: as §1

[9] = system: PPARg:RXRa 30nM:10nM, anti-RXR (NR concentration 30 nM, RXRa partner concentration 10 nM)
Method in brief: as §1

[10] = system: PPARg:RXRa 90nM:30nM, anti-RXR (NR concentration 90 nM, RXRa partner concentration 30 nM)
Method in brief: as §1

Sequence | PBM binding z-score [1] | PBM binding z-score [2] | PBM binding z-score [3] | PBM binding z-score [4] | PBM binding z-score [5] | PBM binding z-score [6] | PBM binding z-score [7] | PBM binding z-score [8] | PBM binding z-score [9] | PBM binding z-score [10]
TCTAGCATGCCAGAGGGTCACTCAAGAGGTACGG | 0.892 | 0.929 | -0.463 | 1.43 | -1.1 | 2.5 | 1.02 | 1.69 | 1.89 | 1.76
TCTTGTATATCAAAGGTTAAGAAAGCCGAAGCCT | 1.57 | 2.66 | 1.24 | 2.13 | 0.723 | 3.79 | 6 | 6.59 | 6.78 | 7.96
TATACAGGCTCAAAGGCCAGAGTACGAATGTCGA | -0.0411 | 0.0342 | -0.184 | -0.265 | -0.0867 | 0.221 | 1.03 | 1.75 | 0.77 | 1.4
GTACCAAGGTGAATAGGTGGTTGATGAGTAGGCG | 0.118 | 0.242 | -0.513 | -0.25 | -0.203 | 0.864 | 0.851 | 0.683 | 0.0319 | 0.389
GCTATTAGTTGAAAGGGCATCCGAATGATTCTCG | 0.204 | 0.581 | 0.00348 | 0.69 | 0.0114 | 2.22 | 2.35 | 4.39 | 2.34 | 3.96
TCTAGCAGGCCTGAGGGTCACTCAAGAGGTACGG | 1.03 | 1.18 | -0.547 | 1.32 | -1.24 | 2.38 | 0.588 | 1.57 | 1.62 | 1.44
GCTCGGAGGACAAGTTCAGAGCTTTGTCCGTAGA | 0.263 | 0.115 | -0.227 | 0.0203 | -0.625 | 0.311 | -0.94 | -0.31 | -1.15 | -0.738
CCTGCTATGTCATGGTCAGCTAATCTACAGTATG | 0.128 | -0.0634 | -0.269 | -0.0445 | -0.226 | -0.318 | 0.0811 | -0.104 | 0.0801 | 0.346
CGTCCAAGGTCAGCAGGTCAGTGGAAGCGACGTG | 5.74 | 3.85 | 0.538 | 2.96 | -0.217 | 4.94 | 4.05 | 4.15 | 0.99 | 2.87
CGTCAAAGTTCAACTAAGATAACGTAAAGCACGC | 6.92 | 6.3 | 4.03 | 4.14 | 2.68 | 5 | 4.94 | 5.19 | 2.56 | 4.27
TAGCCTAGGTCTTTGGGCCAGTATAGTACGCATC | -0.684 | -0.824 | -0.792 | -0.788 | -0.858 | -1.04 | 0.0223 | -0.571 | -0.609 | -0.513
TCGTGTAGATCAATAGAGGTTAAGAAAGTGCGCT | 0.712 | 3.48 | 0.576 | 1.76 | -0.163 | 1.86 | 0.088 | 1.57 | 2.53 | 2.13
